An excerpt weighted towards active compounds, which were near 3.1% of everything screened.
Nrf2 activator: qHTS of Nrf2 Activators; AREc32 ARE-luciferase reporter (MCF7-derived line), luminescence, 24 h; Potency, µM (series often up to 46.1 µM), actives largely listed as activators; actives 0.31% (n = 410,000); AID 624171, 2012; also: nearly all actives have a fitted effect of over 65% in size
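For detection, Steady-Glo was added and plates sat 30 min at RT; before that, AREc32_Fluc cells grown overnight in OPTI-MEM/5% FBS had been treated with 23 nL compound for 24 hr at 37 deg C.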
IL2 activator: qHTS of IL-2 Activators. IL-2 activation reporter assay, cell-based qHTS; stimulated with anti-CD3/CD4/CD28 beads; in transgenic mouse T cells. activation, % (series mostly up to about 46 µM). actives 0.065% (n = 360,000). AID 652025, 2013; in the data active = activation above about 50%; inconclusive = mostly about 30% to 49%
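Unstimulated transgenic mouse T cells, 750 per well, received compound and, after 60 minutes, anti-CD3/anti-CD4 bead plus anti-CD28 stimulation. EGFP and DsRed were quantified after 18 hours.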
BRCA1 expr up: qHTS Assay to Identify Small Molecule Activators of BRCA1 Expression. MCF7-BRCA1-FFLuc reporter, luminescence, 48 h; response scale: scaled: vehicle 0%, 10 µM genistein 100%. Potency, µM (top dose mostly 46.1 µM), actives largely listed as activators. actives 1.1% (n = 380,000). AID 624202, 2012; also: nearly all actives have a fitted effect of over 80% in size
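MCF7 cells carrying a BRCA1-firefly luciferase reporter (2000 cells/well, phenol-red free MEM) were attached for 2 h at 37 °C, then given compounds for 48 h. Luminescence was read 15 min after luciferase reagent; activity normalized to genistein (10 microM) and DMSO.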
ELG1 repair inh: qHTS screen for small molecules that inhibit ELG1-dependent DNA repair in human embryonic kidney (HEK293T) cells expressing luciferase-tagged ELG1; HEK293T ELG1-luciferase reporter, luminescence, 16 h; DNA damage induced by 5-fluorouridine; Potency, µM (titrated, usually from 46.1 µM), most hits filed as inhibitors; actives 2.3% (n = 330,000); also: nearly all actives have a fitted effect of over 55% in size
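Overnight (16 hr) co-exposure of 2,000 cells/well to 5-fluorouridine and compound at 37 °C preceded detection. Luciferase was quantified via ONE-Glo luminescence; loss of signal denotes inhibition.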
ELG1 FLuc counter: qHTS screen for small molecules that inhibit ELG1-dependent DNA repair: Hit Confirmation in Cell-Based Luciferin Assay; AID 624247, 2012; actives 3% (n = 350); cell-free firefly luciferase luminescence counter-screen, ViewLux; Potency, µM (highest dose often 46.1 µM), actives largely listed as inhibitors; shares compounds with ELG1 repair inh
ELG1-Luc inh: HTS assay for small molecules that inhibit ELG1-dependent DNA repair in human embryonic kidney (HEK293T) cells expressing luciferase-tagged ELG1: Hit Confirmation | shares compounds with ELG1 repair inh | HEK293T ELG1-luciferase levels, luminescence; cells co-treated with 5-fluorouridine | Potency, µM (titrated, usually from 46.1 µM), usual class: inhibitors | actives 68% (n = 670) | AID 624248, 2012; also: nearly all actives have a fitted effect of over 55% in size
Target sequence (Q96QE3 whole entry, looked up): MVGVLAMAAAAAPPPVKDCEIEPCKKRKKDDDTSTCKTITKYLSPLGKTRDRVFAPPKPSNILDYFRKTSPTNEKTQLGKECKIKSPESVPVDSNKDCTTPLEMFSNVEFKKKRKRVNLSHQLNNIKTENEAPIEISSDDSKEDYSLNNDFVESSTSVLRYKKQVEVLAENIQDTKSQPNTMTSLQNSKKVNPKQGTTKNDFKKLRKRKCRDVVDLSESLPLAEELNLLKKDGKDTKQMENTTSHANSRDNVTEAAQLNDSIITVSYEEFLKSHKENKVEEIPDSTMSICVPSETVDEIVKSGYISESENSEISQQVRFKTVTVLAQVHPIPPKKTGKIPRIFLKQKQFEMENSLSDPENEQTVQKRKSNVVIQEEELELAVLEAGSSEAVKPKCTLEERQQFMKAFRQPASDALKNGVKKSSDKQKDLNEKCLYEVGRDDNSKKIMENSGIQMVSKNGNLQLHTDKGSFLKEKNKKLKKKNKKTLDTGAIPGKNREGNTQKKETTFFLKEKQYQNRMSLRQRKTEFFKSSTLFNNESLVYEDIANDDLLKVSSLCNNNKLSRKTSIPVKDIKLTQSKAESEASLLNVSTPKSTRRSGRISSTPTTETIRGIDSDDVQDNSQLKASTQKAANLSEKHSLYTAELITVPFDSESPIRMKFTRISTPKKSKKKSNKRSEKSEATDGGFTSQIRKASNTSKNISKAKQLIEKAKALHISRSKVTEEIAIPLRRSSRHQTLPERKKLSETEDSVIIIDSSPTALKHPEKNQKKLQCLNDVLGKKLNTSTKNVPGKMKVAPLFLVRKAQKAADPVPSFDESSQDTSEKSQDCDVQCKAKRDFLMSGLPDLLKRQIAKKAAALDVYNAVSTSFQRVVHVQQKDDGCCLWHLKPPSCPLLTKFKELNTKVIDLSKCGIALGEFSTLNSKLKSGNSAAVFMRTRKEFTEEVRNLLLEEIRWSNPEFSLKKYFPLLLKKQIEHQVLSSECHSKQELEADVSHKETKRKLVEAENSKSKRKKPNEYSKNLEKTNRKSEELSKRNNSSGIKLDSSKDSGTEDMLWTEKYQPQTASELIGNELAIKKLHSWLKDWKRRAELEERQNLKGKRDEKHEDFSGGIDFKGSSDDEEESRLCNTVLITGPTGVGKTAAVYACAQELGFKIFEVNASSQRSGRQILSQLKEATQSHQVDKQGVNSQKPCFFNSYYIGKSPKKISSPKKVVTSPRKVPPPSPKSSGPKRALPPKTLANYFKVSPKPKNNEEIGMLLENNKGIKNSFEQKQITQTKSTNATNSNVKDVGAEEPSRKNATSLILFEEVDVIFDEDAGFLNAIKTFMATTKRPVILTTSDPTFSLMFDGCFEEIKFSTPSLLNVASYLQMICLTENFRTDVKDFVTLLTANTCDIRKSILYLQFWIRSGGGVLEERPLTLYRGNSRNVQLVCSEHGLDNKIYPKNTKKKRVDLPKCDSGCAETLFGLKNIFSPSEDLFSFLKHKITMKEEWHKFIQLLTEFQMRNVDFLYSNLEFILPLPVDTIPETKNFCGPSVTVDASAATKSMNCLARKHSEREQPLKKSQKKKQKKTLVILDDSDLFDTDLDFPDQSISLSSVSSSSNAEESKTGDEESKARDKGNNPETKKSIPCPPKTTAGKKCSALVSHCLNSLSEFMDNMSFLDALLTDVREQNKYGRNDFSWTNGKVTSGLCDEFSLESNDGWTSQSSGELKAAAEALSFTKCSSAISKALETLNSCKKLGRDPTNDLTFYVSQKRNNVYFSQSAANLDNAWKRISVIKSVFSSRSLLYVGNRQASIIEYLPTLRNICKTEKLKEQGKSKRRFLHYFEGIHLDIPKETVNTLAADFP
ELG1 MMS Luc: MMS-stimulated human ELG1 repair inhibition, confirmed; shares compounds with ELG1 repair inh; HEK293T luciferase-tagged ELG1 level, MMS stimulated; Potency, µM (titrated, usually from 46.1 µM), usual class: inhibitors; actives 53% (n = 670); AID 624249; also: nearly all actives have a fitted effect of over 60% in size
ELG1 5FU viab: qHTS screen for small molecules that inhibit ELG1-dependent DNA repair: Hit Confirmation with 5FU Viability; shares compounds with ELG1 repair inh; cell viability with 5-FU, ELG1-dependent repair; Potency, µM (series often up to 46.1 µM), hits mostly cytotoxic; 670 tested, under 10 active; AID 624250, 2012;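 also: ELG1-luc HEK293T cells cotreated with 5-fluorouridine at 10 µM final; viability measured 16 h after compound addition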
ELG1 MMS cell: qHTS screen for small molecules that inhibit ELG1-dependent DNA repair: Hit Confirmation with MMS Viability | Cell viability with MMS, ELG1-dependent DNA repair | shares compounds with ELG1 repair inh | AID 624251, 2012 | actives 33% (n = 670) | Potency, µM (doses to about 46.1 µM), hits mostly cytotoxic;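 also: ELG1-luc HEK293T cells co-treated with 10 µM MMS; viability read 16 h after compound addition; nearly all actives have a fitted effect of over 60% in size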
Cell viab unstim: qHTS screen for small molecules that inhibit ELG1-dependent DNA repair: Hit Confirmation with Unstimulated Viability Assay; shares compounds with ELG1 repair inh; cell viability counter-screen, unstimulated, luminescence; Potency, µM (doses to about 45.9 µM), usual class: cytotoxic; actives 8% (n = 900);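 also: compound exposure lasted 16 hours before reading; nearly all actives have a fitted effect of over 55% in size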
FLuc biochem: qHTS screen for small molecules that inhibit ELG1-dependent DNA repair: Hit Confirmation in Biochemical Luciferin Assay; shares compounds with ELG1 repair inh; purified firefly luciferase, luminescence counter-screen; Potency, µM (highest dose often 57.5 µM), hits mostly inhibitors; actives 10% (n = 350)
Of the large screens only hits and unclear results are named; the others gave an inactive call (follow-up assays come after a bar, where shown). Unless noted, calls follow the shape of the dose curve; as a rule, active = well fitted curve in the direction sought with a large enough effect; inconclusive = small, poorly fitted or top-dose-only effect, or another doubt; inactive = no such curve, though single readings can be large; an effect the other way counts as inactive or inconclusive.

c1ccc(SCc2cn(C[C@H]3CC[C@@H]([C@@H]4CC[C@H](Cn5cc(CSc6ccccc6)nn5)O4)O3)nn2)cc1	ELG1 repair inh 2.06µM | ELG1-Luc inh 28.1µM | ELG1 MMS Luc 28.1µM | ELG1 5FU viab inconclusive | ELG1 MMS cell inactive | Cell viab unstim inactive
Cc1cc([N+](C)(C)C)cc(C)c1/C=C/c1ccnc2ccccc12	none (no result: Nrf2 activator, IL2 activator, ELG1 repair inh)
COc1cccc(N2CC(NS(=O)(=O)c3cccnc3)CC2=O)c1 (centres undefined)	ELG1 repair inh 4.11µM | ELG1-Luc inh inactive | ELG1 MMS Luc inactive | ELG1 5FU viab inactive | ELG1 MMS cell inconclusive | Cell viab unstim inactive
Cc1ccc(-c2nc3ccccc3n3nnnc23)cc1	ELG1 repair inh inconclusive | ELG1 FLuc counter inactive | Cell viab unstim inactive | FLuc biochem inconclusive
CC(=O)c1ccc(-n2c(C)c(C(C)=O)c3cc(O)ccc32)cc1	ELG1 repair inh 2.06µM | ELG1-Luc inh inconclusive | ELG1 MMS Luc inactive | ELG1 5FU viab inactive | ELG1 MMS cell inactive | Cell viab unstim inactive
O=C(COc1ccccc1C(=O)Nc1ccccc1)Nc1ccccc1Br	none (no result: Nrf2 activator, IL2 activator, ELG1 repair inh)
Cc1c(C(=O)NCc2ccco2)oc2ccc(S(=O)(=O)N3CCC4(CC3)OCCO4)cc12	ELG1 repair inh 3.26µM | ELG1 FLuc counter inactive | ELG1-Luc inh 4.45µM | ELG1 MMS Luc inactive | ELG1 5FU viab inconclusive | ELG1 MMS cell inactive | Cell viab unstim inconclusive | FLuc biochem inactive
O=C1/C(=C/c2ccc(O)c(O)c2)Oc2ccccc21	none (no result: Nrf2 activator, IL2 activator, BRCA1 expr up, ELG1 repair inh) | Cell viab unstim inactive
CCOc1cc(CNC(=O)c2ccc3nc(C(C)C)oc3c2)cc(OCC)c1OCC	none (no result: IL2 activator, ELG1 repair inh)
COc1cc(/C=N/NC(=O)Nc2cccc3nsnc23)cc(OC)c1OC	ELG1 repair inh 2.3µM | ELG1-Luc inh 1.6µM | ELG1 MMS Luc inconclusive | ELG1 5FU viab inconclusive | ELG1 MMS cell inactive | Cell viab unstim inconclusive
Cc1cc(C)cc(-n2c(SCC(N)=O)nc3c(oc4ccccc43)c2=O)c1	none (no result: IL2 activator, ELG1 repair inh)
CCOc1ccc(OCC)c(NC(=O)c2nnn(CC(=O)Nc3cc(Cl)ccc3OC)c2N)c1	none (no result: IL2 activator, ELG1 repair inh)
Cc1cc(=O)oc2cc(OCC(=O)N3CCN(C(=O)C4COc5ccccc5O4)CC3)ccc12 (centres undefined)	ELG1 repair inh 1.16µM | ELG1-Luc inh 2.23µM | ELG1 MMS Luc inconclusive | ELG1 5FU viab inconclusive | ELG1 MMS cell inconclusive | Cell viab unstim inactive
COc1ccc(C(=O)Nc2nc(-c3ccccn3)cs2)cc1S(=O)(=O)N1CCOCC1	ELG1 repair inh 4.1µM | ELG1-Luc inh 13µM | ELG1 MMS Luc 22µM | ELG1 5FU viab inactive | ELG1 MMS cell 28µM | Cell viab unstim inconclusive
Cc1ccc(NC(=S)NCC23C=CC(O2)C2C(=O)N(c4ccc(C)cc4)C(=O)C23)cc1 (centres undefined)	none
O=C(COc1ccc(C(=O)c2ccccc2)cc1)Nc1cccnc1	ELG1 repair inh 1µM | ELG1-Luc inh inconclusive | ELG1 MMS Luc 1µM | ELG1 5FU viab inactive | ELG1 MMS cell 1µM | Cell viab unstim inconclusive
C#Cc1ccc([C@H]2C=C(C(=O)N3CCN(Cc4ccc5c(c4)OCO5)CC3)O[C@@H](OCc3ccc(CO)cc3)C2)cc1	ELG1 repair inh 1.6µM | ELG1 FLuc counter inactive | ELG1-Luc inh 5.6µM | ELG1 MMS Luc inconclusive | ELG1 5FU viab inconclusive | ELG1 MMS cell inconclusive | Cell viab unstim inactive | FLuc biochem inactive
Cc1nc2ccc(NC(=O)CCS(=O)(=O)c3ccc(Cl)cc3)cc2s1	none
CN1/C(=C\C(=O)C[n+]2ccc3ccccc3c2)C(C)(C)c2ccccc21	ELG1 repair inh 1.16µM | ELG1-Luc inh inconclusive | ELG1 MMS Luc 1.99µM | ELG1 5FU viab inactive | ELG1 MMS cell 2.81µM | Cell viab unstim inconclusive
COc1ccc(NC(=O)c2sc3ncnc(N4CCN(c5ccccn5)CC4)c3c2C)cc1Cl	ELG1 repair inh 2.6µM | ELG1 FLuc counter inactive | ELG1-Luc inh 5.6µM | ELG1 MMS Luc 13µM | ELG1 5FU viab inactive | ELG1 MMS cell inconclusive | Cell viab unstim inconclusive | FLuc biochem inactive
COC(=O)[C@@]12C[C@@H](CC(=O)N3CCCC3)C(=O)N(Cc3ccco3)C1=CCC(C)(C)C2	none (no result: Nrf2 activator, BRCA1 expr up, ELG1 repair inh)
CC1(C(=O)Nc2cccc(OC(F)(F)F)c2)Cc2c(-c3ccc(C(N)=O)cc3)ccnc2O1 (centres undefined)	none (no result: ELG1 repair inh)
O=C(Nc1cccc(OCc2cc(=O)n3ccccc3n2)c1)Nc1cccc(C(F)(F)F)c1	none (no result: IL2 activator, BRCA1 expr up, ELG1 repair inh)
NC(=O)c1cccnc1Nc1cccc(F)c1	none
COc1ccc(OC[C@@H](O)CNC(=O)c2cccc3c2C(=O)c2ccc(-c4ccc(F)cc4OCc4ccccc4)cc2S3(=O)=O)cc1	ELG1 repair inh 2.3µM | ELG1-Luc inh 3.1µM | ELG1 MMS Luc inactive | ELG1 5FU viab inconclusive | ELG1 MMS cell inconclusive | Cell viab unstim inactive
COc1ccc(-c2nnc3ccc(SCC(=O)Nc4nc5ccc(C)cc5s4)nn23)cc1OC	ELG1 repair inh inconclusive | ELG1 FLuc counter inactive | ELG1-Luc inh 0.315µM | ELG1 MMS Luc inactive | ELG1 5FU viab inconclusive | ELG1 MMS cell inactive | Cell viab unstim 28.1µM | FLuc biochem inactive
CCCC12CN3CC(CCC)(CN(C1)C3c1ccc(OCc3ccccc3)cc1)C2=O (centres undefined)	none (no result: IL2 activator, BRCA1 expr up, ELG1 repair inh)

From PubChem BioAssay
